Records with an inconclusive call do not appear. The source made the active and inactive calls. Unless noted, calls come from the whole dose curve; as a rule, active = well fitted curve in the direction sought with a large enough effect in the repeat runs; inconclusive = weak or mixed curves; inactive = no such curve, though single readings can be large; an effect the other way counts as inactive or inconclusive.
Key:
[1] = qHTS assay to identify small molecule antagonists of the estrogen receptor beta (ER-beta) signaling pathway - cell viability counter screen (AID 1259382);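 note: HEK293T cells carrying ER-beta-UAS-bla reporter stimulated with estradiol; series mostly up to about 92 µM; nearly all actives have a fitted effect of over 55% in size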
In short: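 Cells: ER-beta-UAS-bla HEK293T, 2,000/well, 2% CS-FBS, 6 hr settle. Cpd + E2 (1nM final), 16 hr, 37C/5% CO2. Bla FRET substrate 2 hr RT, then CellTiter-Glo 30 min RT, luminescence.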

[2] = target: Estrogen receptor (Homo sapiens) (UniProt P03372); experiment: qHTS assay to identify small molecule agonists of the estrogen receptor alpha (ER-alpha) signaling pathway in the presence of an antagonist (AID 1259383; calls by dose curve; note: top concentration of the series differs between compounds; nearly all actives have a fitted effect of over 15% in size)
Chain of Estrogen receptor (Homo sapiens) (P03372 whole entry, looked up): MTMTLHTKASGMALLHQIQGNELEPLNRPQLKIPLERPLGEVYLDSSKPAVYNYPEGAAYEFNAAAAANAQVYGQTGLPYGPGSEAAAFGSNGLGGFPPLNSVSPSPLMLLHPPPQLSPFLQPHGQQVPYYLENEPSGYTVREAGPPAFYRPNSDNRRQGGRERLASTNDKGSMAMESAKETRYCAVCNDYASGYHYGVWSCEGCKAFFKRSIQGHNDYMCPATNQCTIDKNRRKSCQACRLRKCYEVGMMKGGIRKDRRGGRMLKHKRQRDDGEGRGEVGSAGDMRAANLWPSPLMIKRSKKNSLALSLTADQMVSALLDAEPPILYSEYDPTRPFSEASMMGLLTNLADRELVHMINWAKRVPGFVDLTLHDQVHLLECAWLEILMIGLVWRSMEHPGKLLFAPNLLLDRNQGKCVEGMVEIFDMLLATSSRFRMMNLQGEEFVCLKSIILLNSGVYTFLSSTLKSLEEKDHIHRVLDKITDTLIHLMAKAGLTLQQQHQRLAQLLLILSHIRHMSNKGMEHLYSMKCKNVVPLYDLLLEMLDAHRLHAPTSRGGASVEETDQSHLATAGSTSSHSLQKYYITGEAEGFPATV
In short: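 VM7Luc4E2, endog. ER-alpha + 4×ERE-luc; charcoal-stripped FBS, phenol red-free, 5 d; 24hr plating; +10.0nM ICI-182,780 (final); cpds 15 conc, 22hr, 37C/5% CO2; ONE-Glo luminescence.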

[3] = qHTS assay to identify small molecule agonists or antagonists of the thyroid stimulating hormone receptor (TSHR) signaling pathway - wild type cell line counter screen (AID 1259384; calls by dose curve)
In short: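 Counter screen in untransfected Hek293: compounds (15-point titration, triplicate) plus phosphodiesterase inhibitor Ro20-1724 added after 18 h plating; 30 min RT. Intracellular cAMP via competitive d2/cryptate immunoassay, 1 h incubation.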

[4] = target: Thyrotropin receptor (Homo sapiens) (UniProt P16473); experiment: qHTS assay to identify small molecule antagonists of the thyroid stimulating hormone receptor (TSHR) signaling pathway (AID 1259385; calls by dose curve; note: nearly all actives have a fitted effect of over 20% in size)
Chain of Thyrotropin receptor (Homo sapiens) (P16473 whole entry, looked up): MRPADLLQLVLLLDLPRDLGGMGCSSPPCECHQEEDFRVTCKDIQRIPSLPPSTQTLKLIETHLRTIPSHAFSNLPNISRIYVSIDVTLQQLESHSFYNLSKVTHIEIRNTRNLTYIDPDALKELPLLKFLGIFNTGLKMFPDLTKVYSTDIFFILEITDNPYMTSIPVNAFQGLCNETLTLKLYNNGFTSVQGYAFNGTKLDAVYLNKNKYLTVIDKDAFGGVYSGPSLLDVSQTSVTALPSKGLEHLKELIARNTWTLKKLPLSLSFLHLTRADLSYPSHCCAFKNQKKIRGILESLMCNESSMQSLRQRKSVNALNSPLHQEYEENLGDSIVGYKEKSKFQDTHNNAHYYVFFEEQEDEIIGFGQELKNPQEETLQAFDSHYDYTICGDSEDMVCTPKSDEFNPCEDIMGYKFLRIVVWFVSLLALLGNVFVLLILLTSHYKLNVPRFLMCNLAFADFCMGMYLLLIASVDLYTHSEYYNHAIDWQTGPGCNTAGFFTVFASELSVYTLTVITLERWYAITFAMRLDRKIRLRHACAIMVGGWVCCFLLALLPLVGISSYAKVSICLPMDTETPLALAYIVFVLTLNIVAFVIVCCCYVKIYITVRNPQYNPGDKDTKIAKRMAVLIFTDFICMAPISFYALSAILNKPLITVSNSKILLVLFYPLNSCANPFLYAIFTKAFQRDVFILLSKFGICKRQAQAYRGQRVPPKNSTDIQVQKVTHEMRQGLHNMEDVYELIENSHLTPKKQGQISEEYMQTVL
In short: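 Antagonist mode: compound-treated TSHR-expressing HEK293 cells were stimulated with 1.5 ng/mL TSH (final) in presence of Ro20-1724 for 30 min at RT. HTRF cAMP detection after 1 h; each compound tested at 15 concentrations, triplicate.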

[5] = qHTS assay to identify small molecule agonists of the estrogen receptor alpha (ER-alpha) signaling pathway in the presence of an antagonist - cell viability counter screen (AID 1259386);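 note: series mostly up to about 92 µM; cells exposed to compounds for 22 h at 37 °C before the viability read; nearly all actives have a fitted effect of over 30% in size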
In short: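 VM7Luc4E2, stripped-serum pre-culture 5 d; 24hr plating; +ICI-182,780 10.0nM final; cpds 15 conc, 22hr, 37C/5% CO2; CellTiter-Fluor added at 21hr, fluorescence 1hr later.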

[6] = target: Progesterone receptor (Homo sapiens) (UniProt P06401); experiment: qHTS assay to identify small molecule agonists of the progesterone receptor (PR) signaling pathway (AID 1346784; calls by dose curve; note: nearly all actives have a fitted effect of over 30% in size)
Chain of Progesterone receptor (Homo sapiens) (P06401 whole entry, looked up): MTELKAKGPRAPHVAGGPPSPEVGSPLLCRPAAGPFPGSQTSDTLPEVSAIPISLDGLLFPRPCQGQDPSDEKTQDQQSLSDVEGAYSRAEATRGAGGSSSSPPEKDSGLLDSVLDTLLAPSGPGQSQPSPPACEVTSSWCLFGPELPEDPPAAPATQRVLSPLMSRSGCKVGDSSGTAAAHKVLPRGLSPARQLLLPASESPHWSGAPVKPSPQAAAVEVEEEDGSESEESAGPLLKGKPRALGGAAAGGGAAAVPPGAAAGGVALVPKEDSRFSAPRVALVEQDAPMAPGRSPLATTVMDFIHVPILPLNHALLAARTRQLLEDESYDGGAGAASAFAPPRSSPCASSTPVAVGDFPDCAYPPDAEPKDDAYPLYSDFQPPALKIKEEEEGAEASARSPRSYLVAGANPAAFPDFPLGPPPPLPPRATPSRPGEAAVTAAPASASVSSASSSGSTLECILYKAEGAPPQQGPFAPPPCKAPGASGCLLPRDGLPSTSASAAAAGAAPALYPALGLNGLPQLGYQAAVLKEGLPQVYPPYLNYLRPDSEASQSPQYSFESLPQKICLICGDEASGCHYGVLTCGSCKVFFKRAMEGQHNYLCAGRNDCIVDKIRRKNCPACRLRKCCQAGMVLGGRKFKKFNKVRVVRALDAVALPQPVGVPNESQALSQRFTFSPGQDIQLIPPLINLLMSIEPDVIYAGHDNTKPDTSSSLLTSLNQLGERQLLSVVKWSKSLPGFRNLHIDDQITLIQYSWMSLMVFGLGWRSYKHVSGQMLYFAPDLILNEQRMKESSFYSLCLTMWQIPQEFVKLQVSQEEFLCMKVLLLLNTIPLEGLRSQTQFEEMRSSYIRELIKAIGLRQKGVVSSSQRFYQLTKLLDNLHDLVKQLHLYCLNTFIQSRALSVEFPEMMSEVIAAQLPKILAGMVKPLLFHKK
In short: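 Seed PR-UAS-bla HEK 293T cells (2% charcoal-stripped FBS), incubate 6 hr at 37C; add compounds in DMSO, 16 hr at 37C; add LiveBLAzer B/G substrate, 2 hr RT; read fluorescence intensity.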

[7] = target: Progesterone receptor (Homo sapiens) (UniProt P06401); experiment: qHTS assay to identify small molecule antagonists of the progesterone receptor (PR) signaling pathway (AID 1346795; active = well fitted inhibition curve with a large enough effect in the signal ratio in the repeat runs, not every such curve was filed as active; the % refers to the signal ratio)
In short: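 Screening used a GripTite HEK293T line with PR-responsive UAS-beta-lactamase. Cells were challenged with compound in the presence of 1 nM R5020 final for 16 hr at 37C; B/G FRET substrate, 2 hr room temperature, fluorescence.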

[8] = qHTS assay to identify small molecule antagonists of the progesterone receptor (PR) signaling pathway - cell viability counter screen (AID 1346798); note: series mostly up to about 92 µM; nearly all actives have a fitted effect of over 50% in size
In short: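 Measures cytotoxicity in parallel with the PR antagonist reporter read: HEK293T PR-UAS-bla cells get compound and R5020 for 16 hr, and remaining viable cells are quantified by CellTiter-Glo luminescence.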

[9] = qHTS assay to identify small molecule antagonists of the TGF-beta/Smad signaling pathway - cell viability counter screen (AID 1346824); note: nearly all actives have a fitted effect of over 50% in size
In short: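 Cytotoxicity counter-screen run in the same wells as the beta-lactamase Smad reporter read: CellTiter-Glo luminescence after 30 min at room temperature. HEK 293T SBE-bla cells had 5 hr compound exposure at 37 C with TGF-beta1 (0.25 ng/mL stock).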

[10] = qHTS assay to identify small molecule agonists of the TGF-beta/Smad signaling pathway - cell viability counter screen (AID 1346829); note: top concentration of the series differs between compounds; nearly all actives have a fitted effect of over 45% in size
In short: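 HEK 293T SBE-bla line, 5 hr compound exposure at 37 C, multiplexed CellTiter-Glo viability read by luminescence.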

[11] = qHTS assay to identify small molecule agonists of the TGF-beta/Smad signaling pathway (AID 1346859; active = well fitted activation curve with a large enough effect in the signal ratio in the repeat runs, not every such curve was filed as active; the % refers to the signal ratio; note: series mostly up to about 77 µM)
In short: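 Beta-lactamase reporter activity downstream of Smad binding elements was measured in stably transfected HEK 293T cells; compounds were incubated for 5 hr, substrate for 2 hr at room temperature.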

[12] = target: Thyrotropin-releasing hormone receptor (Homo sapiens) (UniProt P34981); experiment: qHTS assay to identify small molecule antagonists of the thyrotropin-releasing hormone receptor (TRHR) signaling pathway (AID 1346877; active = well fitted inhibition curve with a large enough effect in the repeat runs, not every such curve was filed as active; note: series mostly up to about 51 µM)
Chain of Thyrotropin-releasing hormone receptor (Homo sapiens) (P34981 whole entry, looked up): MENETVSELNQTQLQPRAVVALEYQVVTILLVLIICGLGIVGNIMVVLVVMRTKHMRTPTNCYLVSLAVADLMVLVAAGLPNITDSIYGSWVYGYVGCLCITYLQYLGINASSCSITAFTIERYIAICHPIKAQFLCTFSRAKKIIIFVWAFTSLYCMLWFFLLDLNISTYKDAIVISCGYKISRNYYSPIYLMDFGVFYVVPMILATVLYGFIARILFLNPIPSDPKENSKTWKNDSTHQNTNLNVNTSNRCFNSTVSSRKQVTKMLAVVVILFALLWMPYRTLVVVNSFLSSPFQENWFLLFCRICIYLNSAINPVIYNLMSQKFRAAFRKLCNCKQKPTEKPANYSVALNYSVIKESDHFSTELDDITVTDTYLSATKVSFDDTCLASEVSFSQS
In short: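 Intracellular calcium fluorescence, read kinetically every second over 3 min, reports TRH-evoked signalling in HEK293 cells carrying TRHR. Test compounds were added 5 min ahead of a 1 nM TRH challenge.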

[13] = target: Thyrotropin-releasing hormone receptor (Homo sapiens) (UniProt P34981); experiment: qHTS assay to identify small molecule agonists of the thyrotropin-releasing hormone receptor (TRHR) signaling pathway (AID 1346891; calls by dose curve;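 note: HEK293 cells expressing TRHR with calcium dye readout; series mostly up to about 58 µM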)
In short: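 Overnight-plated (18 h, 37 °C, 5% CO2) TRHR-Hek293 cells; 2 h calcium dye at 37 °C; compound in DMSO; 3-min kinetic fluorescence read.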

[14] = Human pregnane X receptor (PXR) small molecule agonists, qHTS cell viability counter screen (AID 1346977); note: nearly all actives have a fitted effect of over 50% in size
In short: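 After a 5hr pre-incubation, PXR-Luc HepG2 cells received compounds plus positive control in DMSO and were kept 24hr at 37C. Cell viability was quantified by fluorescence from CellTiter-Fluor added for the final hour.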

[15] = Caspase-3/7 induction in HepG2 cells by small molecules, qHTS assay (AID 1346978); note: nearly all actives have a fitted effect of over 15% in size
In short: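 Caspase-3/7 induction was measured by Caspase-Glo 3/7 luminescence (30 min, room temperature) after a 17 hr compound exposure of wild-type HepG2 cells seeded at 2,000 per well and pre-incubated 5 hr.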

[16] = Caspase-3/7 induction in CHO-K1 cells by small molecules, qHTS cell viability counter screen (AID 1346979); note: nearly all actives have a fitted effect of over 35% in size
In short: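 Multiplexed with Caspase-Glo 3/7 in CHO-K1 cells, this counter screen added CellTiter-Fluor after 16hr of compound exposure and recorded fluorescence 1hr later.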

[17] = Caspase-3/7 induction in CHO-K1 cells by small molecules, qHTS assay (AID 1346980); note: nearly all actives have a fitted effect of over 15% in size
In short: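 Luminescent Caspase-Glo 3/7 read (30min, room temperature) quantified apoptosis induction. Cells were wild-type CHO-K1, treated with compound for 17hr at 37 C and 5% CO2.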

[18] = Caspase-3/7 induction in HepG2 cells by small molecules, qHTS cell viability counter screen (AID 1346981); note: series mostly up to about 92 µM; nearly all actives have a fitted effect of over 30% in size
In short: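 HepG2, WT, 2,000 cells/well; 5 hr pre-incubation 37 C/5% CO2; compound pin-transferred from DMSO; 16 hr exposure; CellTiter-Fluor, 1 hr; fluorescence read.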

[19] = qHTS assay to identify small molecule agonists of the progesterone receptor (PR) signaling pathway - cell viability counter screen (AID 1346799; calls by dose curve; note: nearly all actives have a fitted effect of over 45% in size)
In short: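 Using the same plates as the PR reporter screen, HEK293T PR-UAS-bla cells received compounds for 16 hr at 37C and were then lysed with CellTiter-Glo; luminescence was read 30 min later at room temperature.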

[20] = target: Nuclear receptor subfamily 1 group I member 2 (Homo sapiens) (UniProt O75469); experiment: Human pregnane X receptor (PXR) small molecule agonists, qHTS assay (AID 1346982); note: nearly all actives have a fitted effect of over 35% in size
Chain of Nuclear receptor subfamily 1 group I member 2 (Homo sapiens) (O75469 whole entry, looked up): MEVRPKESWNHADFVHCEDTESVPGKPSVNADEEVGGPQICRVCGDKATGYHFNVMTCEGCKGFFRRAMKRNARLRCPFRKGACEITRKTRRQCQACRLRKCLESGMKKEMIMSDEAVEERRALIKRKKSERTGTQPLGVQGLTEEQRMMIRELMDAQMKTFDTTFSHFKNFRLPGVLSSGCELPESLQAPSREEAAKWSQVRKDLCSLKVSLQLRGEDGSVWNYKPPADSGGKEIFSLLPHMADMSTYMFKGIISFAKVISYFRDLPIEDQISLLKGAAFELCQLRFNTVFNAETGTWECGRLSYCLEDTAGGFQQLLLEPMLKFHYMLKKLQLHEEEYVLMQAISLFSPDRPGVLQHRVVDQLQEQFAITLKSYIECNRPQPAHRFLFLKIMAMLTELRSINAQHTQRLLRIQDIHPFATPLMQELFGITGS
In short: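 Luciferase signal from ONE-Glo (30 min, room temperature) measured activation of hPXR-driven CYP3A4 reporter expression in PXR-Luc HepG2 cells treated with compounds for 24 hr at 37 C.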
% is set by controls: 0 for no effect and ±100 for the full control effect.

O=C(O)CCCCCCCCCC(=O)O
inactive: outcome [1] | Potency [2] | outcome [3] | outcome [4] | outcome [5] | Potency [6] | Potency [7] | outcome [8] | outcome [9] | outcome [10] | outcome [11] | outcome [12] | Potency [13] | outcome [14] | outcome [15] | Potency [16] | outcome [17] | outcome [18]

CC(C)C(=O)Nc1cccc(C2CN3CCSC3=N2)c1 (centres undefined)
inactive: outcome [1] | Potency [2] | outcome [3] | outcome [4] | outcome [5] | Potency [6] | Potency [7] | outcome [8] | Potency [19] | outcome [9] | outcome [10] | outcome [11] | outcome [12] | Potency [13] | outcome [14] | outcome [15] | Potency [16] | outcome [17] | outcome [18] | Potency [20]

C[n+]1ccccc1/C=N/O
inactive: outcome [1] | Potency [2] | outcome [3] | outcome [4] | outcome [5] | Potency [6] | Potency [7] | Potency [19] | outcome [9] | outcome [10] | outcome [11] | outcome [12] | Potency [13] | outcome [14] | outcome [15] | Potency [16] | outcome [17] | outcome [18] | Potency [20]

O=C(OOC(=O)c1ccccc1)c1ccccc1
inactive: outcome [1] | Potency [2] | outcome [3] | outcome [4] | outcome [5] | Potency [6] | Potency [7] | outcome [8] | Potency [19] | outcome [9] | outcome [10] | outcome [11] | outcome [12] | Potency [13] | outcome [14] | outcome [15] | Potency [16] | outcome [17] | outcome [18] | Potency [20]

CCC(C)(C)C
inactive: outcome [1] | Potency [2] | outcome [3] | outcome [4] | outcome [5] | Potency [6] | Potency [7] | outcome [8] | Potency [19] | outcome [9] | outcome [10] | outcome [11] | outcome [12] | outcome [14] | outcome [15] | Potency [16] | outcome [17] | outcome [18] | Potency [20]

CN(C)CCCN(C)C
inactive: activity change, negative = cytotoxicity [1] -0.979% [at 8.39 µM] | activation [2] -2.43% [at 8.39 µM] | cAMP activity change [3] 3.11% [at 8.39 µM] | activity change, negative = inhibition [4] 4.29% [at 8.39 µM] | activity change, negative = cytotoxicity [5] 0.833% [at 8.39 µM] | activation [6] -0.0517% [at 8.39 µM] | activity change, negative = inhibition [7] 12.8% [at 8.39 µM] | activity change, negative = cytotoxicity [8] 5.2% [at 8.39 µM] | activity change, negative = cytotoxicity [19] 1.47% [at 8.39 µM] | viability change, negative = cytotoxic [9] -1.68% [at 6.97 µM] | activity change, negative = cytotoxicity [10] 0.619% [at 6.97 µM] | activation [11] -1.23% [at 6.97 µM] | activity, negative = inhibition [12] -3.47% [at 4.65 µM] | activation [13] -0.372% [at 5.23 µM] | activity change, negative = cytotoxicity [14] 11.9% [at 8.39 µM] | caspase activation [15] 0.348% [at 8.39 µM] | activity change, negative = cytotoxicity [16] 2.18% [at 8.39 µM] | caspase-3/7 activation [17] 1.46% [at 8.39 µM] | activity change, negative = cytotoxicity [18] 6.58% [at 8.39 µM] | activation [20] 5.88% [at 8.39 µM]

CC(C)CC(O)Cc1ccccc1 (centres undefined)
inactive: outcome [1] | Potency [2] | outcome [3] | outcome [4] | outcome [5] | Potency [6] | Potency [7] | outcome [8] | Potency [19] | outcome [9] | outcome [10] | outcome [11] | outcome [12] | outcome [14] | outcome [15] | outcome [17] | outcome [18] | Potency [20]
